High-throughput results as filed in PubChem BioAssay.
KB-V1 MDR tox = KB-V1 MDR subline cytotoxicity; AID 1347076; Potency, µM (highest dose often 46.1 µM), usual class: cytotoxic; KB-V1 MDR cells viability, CellTiter-Glo, 72 h; 400,000 tested, 3.4% active; also: potency is read from the fitted curve at half-maximal effect; nearly all actives have a fitted effect of over 60% in size
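Cytotoxicity via CellTiter-Glo luminescence after 72 h compound exposure at 37 degrees C. Cells: drug-selected KB-V1 line, DMEM phenol-red free plus 10% FBS. Compounds tested at multiple concentrations; normalized data fitted to concentration-effect curves.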
HT1080 IDH1KD tx = toxicity to HT-1080 IDH1 knockdown cells (counter line). HT-1080 IDH1 knockdown viability, ATP luminescence, 48 h. Potency, µM (highest dose often 46.1 µM), for inactives: top-dose activity, negative = toxicity, actives largely listed as cytotoxic. 360,000 tested, 2% active;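 also: potency is read from the fitted curve at half-maximal effect; 0% = DMSO wells and -100% = cell-free medium wells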
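Luminescent ATP read-out (CellTiter-Glo, 10 min at room temperature) after 48 h compound exposure at 37 °C gave viability of IDH1-knockdown HT-1080 cells. Activity was normalised to DMSO and cell-free wells, then fitted as concentration-response curves.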
IL1B secr inh = blocks inflammasome-driven IL-1 beta release. THP-1 LPS/ATP IL-1B secretion, AlphaLISA, 16 h; active compounds read low. activity change, % at 57.5 µM. 360,000 tested, 4.7% active; in the data active = activity change below about -50%; inconclusive = mostly about -30% to -49%
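Secreted IL-1B measured by AlphaLISA bead assay after 16 h compound exposure of THP-1 cells; compounds (final up to 57.5 uM) added 1 h before LPS (250 ng/mL) and ATP (1.25 mM) stimulation; lower signal means less secretion.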
KB-3-1 tox = KB-3-1 parental cell cytotoxicity; KB-3-1 viability, CellTiter-Glo ATP luminescence, 72 h; Potency, µM (series often up to 46.1 µM), most hits filed as cytotoxic; AID 1347075; 400,000 tested, 1.4% active; also: potency is read from the fitted curve at half-maximal effect; nearly all actives have a fitted effect of over 60% in size
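72 h, 37 °C compound treatment of KB-3-1 parental cells; CellTiter-Glo added, 10 min, luminescence read. Data corrected against DMSO-only plates and normalized before curve fitting.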
HT1080NT lethal = kills 2HG-producing HT-1080-NT fibrosarcoma cells. AID 686970. HT-1080-NT fibrosarcoma viability, CellTiter-Glo ATP luminescence, 48 h. Potency, µM (top dose mostly 46.1 µM), without a hit: at the top dose activity, negative = less viability, hits mostly cytotoxic. 360,000 tested, 1.6% active;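 also: NT is the 2HG producing partner of a matched IDH1 knockdown line; potency is read from the fitted curve at half-maximal effect; 0% = DMSO-treated cells and -100% = media-only wells without cells; nearly all actives have a fitted effect of over 55% in size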
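Luminescent CellTiter-Glo readout after 48 hours of compound exposure at 37 degrees C defined viability of HT-1080-NT cells. Activity was normalized to DMSO wells and cell-free media wells; concentration-response curves were fitted and assigned curve classes.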
Active calls of the source: *; i = inactive; ? = inconclusive; / = no result given; [ ] = another dose, or the depositor's remark. The list is not random: actives were taken first. Their share in the collection is about 8.8%. Unless noted, calls follow the shape of the dose curve; as a rule, active = well fitted curve in the direction sought with a large enough effect; inconclusive = small, poorly fitted or top-dose-only effect, or another doubt; inactive = no such curve, though single readings can be large; an effect the other way counts as inactive or inconclusive. Unless noted, % is scaled to controls: 0 for no effect and ±100 for the full control effect.

SMILES	KB-V1 MDR tox	HT1080 IDH1KD tx	IL1B secr inh	KB-3-1 tox	HT1080NT lethal
CCN(CC)CCN(C(=O)CCS(=O)(=O)c1ccccc1)c1nc2c(C)cc(C)cc2s1	/	0%	-90*	/	-1%
O=S(=O)(c1cccc(F)c1)N1CCN(c2nc(-c3cccnc3)nc3ccccc23)CC1	?	11%	-57*	?	1%
Cc1ccc(NC(=O)/C=C/c2ccco2)nc1	0.1µM*	0.0058µM*	-29	0.16µM*	0.046µM*
O=C(CSc1ncnc2c1nnn2Cc1ccccc1F)NCC1CCCO1 (stereo not given)	i	?	-90*	i	-17%
O=C1OCC/C1=C\c1ccccc1	i	22%	-11	i	16%
CCOc1ccc(OCCC(=O)N(CC)CC(=O)NCc2cccs2)cc1	i	2%	4	i	-2%
CCOC(=O)C1CCCN(C(=O)c2sc3nc(-c4ccc(F)cc4)cn3c2C)C1 (stereo not given)	?	-9%	0	i	-8%
Cc1ccc(-c2cc3nn(-c4ccccc4)c(N)c3c(=O)o2)cc1	16µM*	-11%	-56*	21µM*	?
O=C(COc1ccc(Cl)cc1Cl)Nc1ccc(C(=O)OC2CCCCC2)cc1	i	/	/	i	/
COc1cccc(CNC(=O)c2cc3c(s2)-c2c(C)cccc2OC3)c1	i	/	/	i	/
c1coc(-c2ccnc3ncnn23)c1	i	19%	3	i	13%
CC(C)c1cc(C(=O)Nc2sc3c(c2C#N)CCC3)no1	?	?	5	?	-20%[9.24 µM]
Cc1ccc([C@H]2C[C@H](O)[C@@H](n3cc(-c4ccc(F)cc4)nn3)CN2CC2CCCCC2)cc1	i	1%	5	i	-4%
O=C(CNc1ccc(C(F)(F)F)cc1)Nc1cccc(S(=O)(=O)N2CCCCC2)c1	i	?	-59*	i	?
CCn1c(SCC(=O)N(C)CC(=O)Nc2ccc(OC)cc2)nnc1-c1ccco1	i	-4%	19	i	0%
CN1c2ccccc2C(C)(C)C12C=Nc1c(cc(N3CCOCC3)c3ccccc13)O2 (stereo not given)	i	-18%	-5	?	-10%
Clc1cccc(Cc2c(C3CCCCC3)nc3ccc(Cl)cn23)c1	i	?	5	i	?
CC(=O)Nc1ccc(NC(=O)CN(C)S(=O)(=O)c2ccc3c(c2)CCC(=O)N3)cc1	i	9%	1	i	2%
COCCCNC(=O)C[C@H]1C[C@H](C(=O)N2CCCCC2)[C@@]2(CCc3ccccc3)c3[nH]c4cc(-c5ccco5)ccc4c3CCN2C1=O	i	?	?	i	-22%
COc1cccc(NC(=O)CN(C)C(=O)CSc2ccc3c(c2)OCCO3)c1	21µM*	-10%	25	i	-10%
COCCN=C1N[C@@H](c2cccc(C(F)(F)F)c2)C(C(=O)OC)=C(C)N1Cc1ccccc1	i	-6%	-56*	i	?
CCNc1nc(N)nc(-c2cc(Cl)ccc2O)n1	?	23µM*	-85*	?	16µM*
COc1ccc(/C=N\NC(=O)C2COc3ccccc3O2)cc1O (stereo not given)	?	12µM*	13	i	15µM*
COCCn1c(SCC(=O)NC2CCCC2)nnc1C(C)C	i	20%	3	i	25%
C#CCOCCOCCOCCNc1nc(N2CCOCC2)nc(N2CCN(C(=O)CCCCCCCCCCNC(=O)[C@H](CO)n3cc(CCCCCN)nn3)CC2)n1	i	-10%	-21	i	-4%
SMILES	KB-V1 MDR tox	HT1080 IDH1KD tx	IL1B secr inh	KB-3-1 tox	HT1080NT lethal
N#Cc1c(Nc2ccccc2C(F)(F)F)s[nH]c1=O	i	?	/	i	-25%
COc1ccc(NC(=S)Nc2ccc(C)c(Cl)c2)cc1OC	i	12%	-11	i	-10%
CCCN1CNc2c(c(=O)[nH]c(=S)n2CCc2cc(OC)cc(OC)c2)C1	/	13%	/	/	1%
CCCC[n+]1c(/C=C/c2ccc(N(C)C)cc2)sc2ccccc21	i	/	/	1.8µM*	/
CCOc1ccccc1C(=O)Nc1ccccc1-c1ccccc1	15µM*	-8%	13	?	3%
CCN(c1ccccc1)S(=O)(=O)c1ccc(Cl)c(NC(=O)Nc2ccc(Cl)cc2C#N)c1	?	-34%	-53*	?	-27%
